# Test results reported in PubChem BioAssay (Tox21).
# Records with an inconclusive call do not appear. Calls of active or inactive are those of the source. The call rests on the fitted dose curve.
# Tested on: thyroid hormone receptor (rat, GH3 cells)
# Test: qHTS assay to identify small molecule agonists of the thyroid receptor (TR) signaling pathway (AID 743066)
# Conditions: GH3.TRE-Luc cells, TR agonist luciferase, 24 h; series mostly up to 83.9 µM; activation: at the top concentration
# On the % scale 0 is the no-effect control and ±100 the full control effect.
Compound,activation,outcome
CN=C(NC#N)Nc1ccc(C2=NNC(=O)CC2C)cc1 (stereo not drawn),0.0401% (inactive),
O=C(OCC1(COC(=O)c2cccnc2)CCCC(COC(=O)c2cccnc2)(COC(=O)c2cccnc2)C1O)c1cccnc1,1.2% (inactive),
OCCN(CCO)c1cccc(Cl)c1,-0.129% (inactive),
CCCC/C=C\CCCCCCCCCC=O,0.485% (inactive),
CC(C)(C)OC(=O)c1ccc(O)cc1,2.57% (inactive),
CC/C=C\CC1=C(C)CCC1=O,1.61% (inactive),
CCC(C=O)CC,-0.582% [at 95.2 µM] (inactive),
BrCc1cccc(Oc2ccccc2)c1,0.128% (inactive),
C[Si](C)(C)C,-0.578% (inactive),
N#Cc1ccc(C(=O)O)cc1,0.103% (inactive),
O=C(NCCN1CCOCC1)c1ccc(Cl)cc1,,inactive
CC(C)CC(C)CC(C)CC(C)COC(=O)c1ccccc1C(=O)OCC(C)CC(C)CC(C)CC(C)C (stereo not drawn),0.587% (inactive),
CCCOC(OCCC)OCCC,8.26% (inactive),
CNC(=O)[C@H]1O[C@@H](n2cnc3c(NCc4cc(Cl)ccc4OCc4cc(C)no4)ncnc32)[C@H](O)[C@@H]1N,-0.436% (inactive),
FC(F)(F)c1ccccc1-n1ccnc1,-0.116% (inactive),
CC1COc2ccccc2N1 (stereo not drawn),0.0175% (inactive),
O=C(O)c1cc(Br)c(O)c(Br)c1,0.0504% (inactive),
C=CC(OCC)OCC,0.125% (inactive),
CCOCCOCCOCC,0.486% (inactive),

Compound,activation,outcome
C#CC(C)N(C)C(=O)Nc1ccc(Cl)cc1 (stereo not drawn),2.08% (inactive),
CCO[Si](CCCS)(OCC)OCC,1.17% (inactive),
N[C@@H](COP(=O)(O)O)C(=O)O,1.94% (inactive),
Cc1ccccc1N=O,0.141% [at 95.2 µM] (inactive),
COC(=O)C1CC(=O)C(C(=O)OC)CC1=O (stereo not drawn),-0.929% [at 8.08 µM] (inactive),
CC(=O)c1sc(C)nc1C,-0.244% (inactive),
CCC(C)(CCC(C)C)C(=O)O (stereo not drawn),0.138% (inactive),
CC(C)(C)c1cc(CCC(=O)NN)cc(C(C)(C)C)c1O,-4.39% (inactive),
O=S(=O)(O)CCN1CCN(CCO)CC1,0.816% (inactive),
CC(C)NCC(O)COc1cccc2[nH]ccc12 (stereo not drawn),0.636% (inactive),
CC(=O)N[C@@H](CCC(=O)O)C(=O)O,0.0908% (inactive),
c1ccc2c(c1)ccc1c3ccccc3ccc21,1.69% (inactive),
CCN(CC)CC(=O)Nc1c(C)cccc1C,-0.262% (inactive),
CC(C)C[C@H](NC(=O)CNC(=O)[C@H](Cc1ccc(O)cc1)NC(=O)[C@H](CO)NC(=O)[C@H](Cc1c[nH]c2ccccc12)NC(=O)[C@H](Cc1cnc[nH]1)NC(=O)[C@@H]1CCC(=O)N1)C(=O)N[C@@H](CCCN=C(N)N)C(=O)N1CCC[C@H]1C(=O)NCC(N)=O (stereo in doubt),0.379% (inactive),
COc1ccc(OC)c(Cl)c1,1.07% (inactive),
CC(CN)CC(C)(C)CCN (stereo not drawn),1.02% [at 95.2 µM] (inactive),
O=C(NCC(O)CO)c1c(I)c(C(=O)NCC(O)CO)c(I)c(N(CCO)C(=O)CO)c1I (stereo not drawn),0.331% [at 39.4 µM] (inactive),
NCCS,,inactive

# Tested on: not listed separately
# Test: qHTS assay to identify small molecule antagonists of the estrogen receptor alpha (ER-alpha) signaling pathway - cell viability counter screen (AID 743074);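 further: HEK293 cells carrying ER-alpha-UAS-bla reporter stimulated with 17beta-estradiol; nearly all actives have a fitted effect of over 45% in size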
# Conditions: ERalpha-bla HEK293 viability, CellTiter-Glo luminescence, 18 h; series mostly up to 69.4 µM; activity, negative = cytotoxicity: at the top concentration
Compound,"activity, negative = cytotoxicity",outcome
CN=C(NC#N)Nc1ccc(C2=NNC(=O)CC2C)cc1 (stereo not drawn),39.9% (inactive),
O=C(OCC1(COC(=O)c2cccnc2)CCCC(COC(=O)c2cccnc2)(COC(=O)c2cccnc2)C1O)c1cccnc1,-0.704% (inactive),
OCCN(CCO)c1cccc(Cl)c1,40.1% (inactive),
CCCC/C=C\CCCCCCCCCC=O,21.2% (inactive),
CC(C)(C)OC(=O)c1ccc(O)cc1,-9.35% (inactive),
CC/C=C\CC1=C(C)CCC1=O,7.16% (inactive),
CCC(C=O)CC,5.7% [at 79.1 µM] (inactive),
BrCc1cccc(Oc2ccccc2)c1,-8.19% (inactive),
C[Si](C)(C)C,11.8% (inactive),
N#Cc1ccc(C(=O)O)cc1,10% (inactive),
O=C(NCCN1CCOCC1)c1ccc(Cl)cc1,,inactive
CC(C)CC(C)CC(C)CC(C)COC(=O)c1ccccc1C(=O)OCC(C)CC(C)CC(C)CC(C)C (stereo not drawn),4.94% (inactive),
CCCOC(OCCC)OCCC,9.18% (inactive),
FC(F)(F)c1ccccc1-n1ccnc1,-3.65% (inactive),
CC1COc2ccccc2N1 (stereo not drawn),-0.715% (inactive),
O=C(O)c1cc(Br)c(O)c(Br)c1,13.7% (inactive),
C=CC(OCC)OCC,-15.4% (inactive),
CCOCCOCCOCC,20.5% (inactive),

Compound,"activity, negative = cytotoxicity",outcome
C#CC(C)N(C)C(=O)Nc1ccc(Cl)cc1 (stereo not drawn),24.3% (inactive),
CCO[Si](CCCS)(OCC)OCC,-8.13% (inactive),
N[C@@H](COP(=O)(O)O)C(=O)O,5.24% (inactive),
Cc1ccccc1N=O,-12.1% [at 79.1 µM] (inactive),
COC(=O)C1CC(=O)C(C(=O)OC)CC1=O (stereo not drawn),10.1% [at 6.72 µM] (inactive),
CC(=O)c1sc(C)nc1C,6.3% (inactive),
CCC(C)(CCC(C)C)C(=O)O (stereo not drawn),23.1% (inactive),
CC(C)(C)c1cc(CCC(=O)NN)cc(C(C)(C)C)c1O,11.7% (inactive),
O=S(=O)(O)CCN1CCN(CCO)CC1,7.82% (inactive),
CC(C)NCC(O)COc1cccc2[nH]ccc12 (stereo not drawn),10.6% (inactive),
CC(=O)N[C@@H](CCC(=O)O)C(=O)O,17.1% (inactive),
c1ccc2c(c1)ccc1c3ccccc3ccc21,10.7% (inactive),
CCN(CC)CC(=O)Nc1c(C)cccc1C,-6.89% (inactive),
CC(C)C[C@H](NC(=O)CNC(=O)[C@H](Cc1ccc(O)cc1)NC(=O)[C@H](CO)NC(=O)[C@H](Cc1c[nH]c2ccccc12)NC(=O)[C@H](Cc1cnc[nH]1)NC(=O)[C@@H]1CCC(=O)N1)C(=O)N[C@@H](CCCN=C(N)N)C(=O)N1CCC[C@H]1C(=O)NCC(N)=O (stereo in doubt),-10.5% (inactive),
COc1ccc(OC)c(Cl)c1,12.6% (inactive),
CC(CN)CC(C)(C)CCN (stereo not drawn),5.72% [at 79.1 µM] (inactive),
O=C(NCC(O)CO)c1c(I)c(C(=O)NCC(O)CO)c(I)c(N(CCO)C(=O)CO)c1I (stereo not drawn),10.9% [at 32.6 µM] (inactive),
NCCS,,inactive
